In PubChem BioAssay AID2314 (National Center for Advancing Translational Sciences (NCATS), 2010):
About 37,000 (12%) of roughly 300,000 compounds were called active. The full list was thinned out, with actives kept by preference. Values without a mark were called inactive. No stated cut-off is given here; in the data, active means max response mostly above about 13% (no sharp cut-off); inactive means mostly below about 14%.

assay: Cycloheximide Counterscreen for Small Molecule Inhibitors of Shiga Toxin; settings: cell reporter, cycloheximide protein synthesis inhibition counterscreen; stronger effect = higher value; further: read at 38.3 µM for the half of the compounds with a filed dose; 0% is about no effect

First: O=C1Nc2cc(C(=O)N3CCC(N4CCCCC4)CC3)ccc2S/C1=C\c1ccccc1
Second: O=C(c1ccc(OC2CCN(C/C=C/c3ccc(F)cc3)CC2)cc1)N1CCCCC1
The max response of the first is lower: -5.33% for the first, -0.769% for the second.

Going from C=CCN1C2CCCC1CC(NC(=S)Nc1cccc(OC)c1)C2 (configuration not stated) to O=C(Nc1cccc(OC(=O)N2CCCCC2)c1)N1CCOCC1, the max response rises from -2.67% to 5.17%.

First: CC(=O)N1CCc2cc(S(=O)(=O)NC3CCCCC3)ccc21
Second: CCOc1ccc(C)cc1S(=O)(=O)NC1CCCCCC1
The max response of the first is higher: -2.05% for the first, -2.48% for the second.

Going from O=C(Nc1ccc(C(=O)O)cc1)/C(=C\c1ccccc1)NC(=O)c1ccc(Br)cc1 to O=C(Nc1ccc(Br)cc1)c1cc(S(=O)(=O)Nc2ccccn2)ccc1Cl, the max response rises from -2.74% to 0.597%.

Compared with COc1ccc(C(=O)NC2CC(C)(C)Cc3c2cnn3-c2ccccc2)c(OC)c1 (configuration not stated), COc1ccc(CNC(=O)C(C)n2nc(C)c3c(C)n(-c4ccccc4)nc3c2=O)c(OC)c1 (configuration not stated) is lower in max response: 0.758% for the first, -7.8% for the second.

Compared with CCCNC(=O)OC[C@H]1O[C@H](CCO/N=C/[C@@H](NS(=O)(=O)c2ccc(C)cc2)[C@H](C)/C=C/CC(=O)OC)C=C[C@@H]1Oc1ccc(OC)cc1, COc1ccccc1N(CC(=O)N/N=C(\C)c1ccccc1O)S(=O)(=O)c1ccc(C)cc1 is higher in max response: -2.36% for the first, -1.67% for the second.

Going from Cc1cccc(N2CCN(C(=O)CN(C)S(=O)(=O)c3ccc4c(c3)CCC(=O)N4)CC2)c1C to CCOc1ccccc1N1CCN(C(=O)COc2ccc3c(C)cc(=O)oc3c2)CC1, the max response rises from -5.43% to -3.54%.

Going from Cc1cccc(S(=O)(=O)N2CN(CC3CCCO3)c3nc4ccccc4nc32)c1 (configuration not stated) to Cc1ccccc1NC(=O)NCC1CCN(Cc2cccc(Cl)c2)CC1, the max response falls from 12.8% to -4.17%.

First: O=c1oc2ccccc2c(CNc2ccccc2)c1[N+](=O)[O-]
Second: CNC(=O)c1cc2c(ccc3ccccc32)oc1=N
The max response of the first is lower: -2.06% for the first, 18.4% for the second.

Compared with COc1ccc([N+](=O)[O-])cc1NC(=O)CCc1ccccc1, COc1ccccc1OCCNC(=O)c1cc([N+](=O)[O-])cc([N+](=O)[O-])c1 is higher in max response: -3.85% for the first, 6.58% for the second.

Compared with CC(C)(C)NC(=O)CSc1nnc(NC(=O)CCc2ccccc2)s1, CC(C)N(Cc1ccccc1)C(=O)COC(=O)c1cnccn1 is lower in max response: -0.182% for the first, -3.2% for the second.

Going from CCn1c(SCC(=O)Nc2ccc3c(c2)OCCO3)nnc1C(C)C to CCCn1c(SCC(N)=O)nnc1C(C)C, the max response falls from -1.89% to -4.34%.

First: COc1cc(C(=O)N/C(=C\c2cn(C)c3ccccc23)C(=O)N2CCOCC2)cc(OC)c1OC
Second: COc1cc(OC)c(OC)cc1CN1CCN(C(=O)c2cccc3ccccc23)CC1
The max response of the first is lower: -5.05% for the first, -0.856% for the second.

Compared with O=C(C1CCCN(S(=O)(=O)c2ccccc2)C1)N1CCN(c2ccc(F)cc2)CC1 (configuration not stated), O=C(c1cccc(Br)c1)N1CCN(C2=NS(=O)(=O)c3ccccc32)CC1 is lower in max response: 8% for the first, -3.24% for the second.

First: CCOC(=O)c1ccc(NC(=O)c2cc(=O)[nH]c3ccccc23)cc1
Second: Cc1cccc(C(=O)Nc2ccc(CC(=O)O)cc2)c1
The max response of the first is higher: -2% for the first, -5.6% for the second.

First: O=[N+]([O-])c1ccc2[nH]c3c(c2c1)CCCC3O (configuration not stated)
Second: Cc1ccc(C(=O)N2CCCCCC2)cc1Br
The max response of the first is lower: -4.82% for the first, 10.4% for the second.

Compared with O=C(COc1cccc(F)c1)Oc1ccc(C(=O)c2ccccc2)cc1, O=C(c1ccccc1)c1ccc(OCC(O)CN2CCCC2)cc1 (configuration not stated) is lower in max response: 15.6% for the first, 5.75% for the second.

Compared with CC(C)(C)c1ccc(C(=O)N2CCC(C(=O)N3CCCCC3)CC2)cc1, Cc1ccc2oc(=O)c3cnn(CC(=O)N4CCCCCC4)c3c2c1 is lower in max response: -2.39% for the first, -10.3% for the second.

First: CC(C)CCNC(=O)C(C)N(C(=O)Cn1nnc(-c2ccc(F)cc2)n1)C1CCCC1 (configuration not stated)
Second: CC1=C(C(=O)OC2CCCCC2)C(c2ccccc2F)NC(=O)N1 (configuration not stated)
The max response of the first is lower: -1.9% for the first, 13.8% for the second.

First: COC(C[C@@H](O)[C@H](C)[C@H](O)COCc1ccccc1)OC
Second: O=C(OCC(O)C(O)COC(=O)c1ccccc1)c1ccccc1 (configuration not stated)
The max response of the first is higher: 5.98% for the first, -1.94% for the second.

Compared with O=C(NCCS(=O)(=O)N1CCN(c2ccccc2F)CC1)c1ccc(Br)o1, O=S(=O)(c1ccc2c(c1)OCCCO2)N1CCN(S(=O)(=O)c2c(F)cccc2F)CC1 is lower in max response: 8.75% for the first, 3.98% for the second.

Going from Cc1csc(NC(=O)CSc2nnc(-c3cccnc3)o2)n1 to CN(C)c1nc(-c2cccnc2)nc(-c2ccc(Cl)cc2)c1C#N, the max response rises from -7.35% to -4.98%.

First: CCCNCc1cc(OCC)c(OCC(=O)Nc2ccccc2)cc1Br
Second: Cc1cc(C)nc(N(C#N)CC(=O)Nc2ccccc2)n1
The max response of the first is higher: -0.891% for the first, -2.23% for the second.

First: CCN(CC)CCCNC(=O)CCn1nc(-c2ccc(Cl)cc2)ccc1=O
Second: CC(=O)OCCN(CCCn1c(-c2ccncc2)nc2ccccc21)c1nc(-c2ccc(C)cc2)cs1
The max response of the first is lower: -2.58% for the first, -0.764% for the second.

Going from C=CCn1c(SCC(=O)NCCCO)nc2sc3c(c2c1=O)CCC3 to C=CCN1CCN(C(=O)CCCc2ccccc2)CC1, the max response rises from -2.04% to 1.1%.

Going from NCCCCC(N)C(=O)O (configuration not stated) to CCCCCC(=O)NC(=S)NNC(=O)c1ccc([N+](=O)[O-])cc1, the max response rises from -7.46% to 0.94%.

First: CN1/C(=C\C=C2\N=C(c3ccc(F)cc3)OC2=O)C(C)(C)c2ccccc21
Second: O=C(Nc1nnc(-c2ccc(F)cc2)s1)c1c(F)cccc1Cl
The max response of the first is lower: -1.91% for the first, -1.16% for the second.

Compared with Cc1cccc(C(=O)Nc2ccc(C(=O)N/N=C/c3cccc(C)n3)cc2)c1, CCOc1ccc(N=Cc2c(O)n(-c3cccc(C)n3)c(=O)c3ccccc23)cc1 is higher in max response: 5.54% for the first, 9.6% for the second.

First: CCCS(=O)(=O)N1CCN=C1SCc1cccc(F)c1
Second: CCCCn1c(=O)c(C(C)=O)c(O)c2ccccc21
The max response of the first is lower: -1.71% for the first, 1.86% for the second.

Compared with COc1ccc(NC(=O)COC(=O)c2ccncc2)c(OC)c1, CCOC(=O)C1=C(c2ccccc2)NC(=O)NC1c1cc(OC)c(OC)cc1OC (configuration not stated) is higher in max response: 0.0404% for the first, 1.07% for the second.

First: COc1cccc2cc(C(=O)NCc3ccc(C)cc3)c(=N)oc12
Second: CC(NC(=O)c1cc2cc(Cl)ccc2oc1=N)c1ccccc1 (configuration not stated)
The max response of the first is higher: 3.84% for the first, -1.94% for the second.

Compared with O=C(N/C(=C\c1ccc([N+](=O)[O-])cc1)C(=O)N1CCCCC1)c1ccco1, CC(C)COC(=O)n1c(=O)oc2ccc(S(=O)(=O)N3CCCCC3)cc21 is lower in max response: -1.29% for the first, -3.35% for the second.

Compared with CC(Sc1nnc2c(n1)C1CCC2(C)C1(C)C)C(=O)Nc1ccccc1 (configuration not stated), Cc1cc(C)n2nc(C(=O)N(C)C(c3ccccc3)c3ccccc3)nc2n1 is lower in max response: -1.8% for the first, -3.94% for the second.

Compared with Cc1c(OC(C)C(=O)NCC2CCC(C(=O)O)CC2)ccc2c1oc(=O)c1ccccc12 (configuration not stated), O=C(c1cccnc1)N(c1cc2sc(=O)oc2c2ccccc12)S(=O)(=O)c1ccccc1 is lower in max response: -1.17% for the first, -2.05% for the second.

Going from CS(=O)(=O)N(Cc1ccccc1Cl)c1ccc(C(=O)NCc2cccnc2)cc1 to Cc1ccc(N(C(=O)c2ccc(S(=O)(=O)N(C)C)cc2)C2C=CS(=O)(=O)C2)cc1 (configuration not stated), the max response falls from -1.15% to -2.02%.

Compared with CC(O)C(NS(=O)(=O)c1ccc(Cl)cc1)C(=O)OCc1cc([N+](=O)[O-])cc2c1OCOC2 (configuration not stated), COc1ccc(Cl)cc1-n1c(C)cc(C(=O)OCC(=O)N2CC(=O)Nc3ccccc32)c1C is higher in max response: -0.904% for the first, 0.969% for the second.

Compared with CCC1(CC)Cc2ccccc2-c2nc(CCl)[nH]c(=O)c21, CCOCCOC(=O)C1=C(C)NC(=O)NC1c1ccc2c(c1)OCO2 (configuration not stated) is higher in max response: -3.16% for the first, -1.93% for the second.

Going from CCOC(=O)c1c(C)[nH]c(C(=O)COc2ccc3c(c2)OCO3)c1C to Cc1cccc(OCCNC(=S)NC(=O)c2cccnc2)c1, the max response falls from 18% to -2.88%.

Going from CC1CN(C(=S)Nc2ccc(S(N)(=O)=O)cc2)CC(C)O1 (configuration not stated) to CC(C)=C(NC(=O)c1ccccc1)C(=O)N/N=C(\C)c1ccccc1O, the max response rises from -1.03% to 1.01%.

COCCCNC(=S)NNC(=O)C(O)(c1ccccc1)c1ccccc1 gave a max response of -2.66%.

For O=C(CCc1ccccc1)Nc1ncc([N+](=O)[O-])s1, the max response was 60.9% (active).
With CCCn1c(SCC(=O)c2ccc3c(c2)OCCO3)nnc1C(C)C the max response was 15.2% (active).
With CCOC(=O)c1ccc2[nH]c3c(c2c1)CCCC3NC=O (configuration not stated) the max response was 13.2% (active).
With O=C(c1ccccc1)c1ccc(OC(=O)N2CCCC2)cc1 the max response was 37.5% (active).
In the case of CC(C)(C)c1ccc(OC(=O)N2CCCCC2)cc1, the max response is reported as 54.1% (active).
In the case of CN(C)c1ccc(-c2nnc(-c3cccnc3)o2)cc1, the max response is reported as 56.2% (active).
For Cc1ccc2cc3cc(C(=O)N4CCCCCC4)oc3nc2c1, the max response was 43.7% (active).
For Cc1cccc(C(=O)Nc2ccc(C(=O)/C=C/c3cccs3)cc2)c1, the max response was 76% (active).
For O=C(COC(=O)c1ccncc1)c1ccccc1, the max response was 18.7% (active).
With N=c1oc2ccccc2cc1C(=O)N/N=C/c1ccccc1 the max response was 46.7% (active).
With N=c1oc2ccccc2cc1C(=O)NCc1ccccc1 the max response was 41.3% (active).
In the case of CSc1nc(C)cc(SC(C(C)=O)C(=O)Nc2ccccc2)n1 (configuration not stated), the max response is reported as 31.9% (active).
For CC(=O)n1c(C=Nc2ccccc2)c(O)c2ccccc21, the max response was 33.7% (active).
With Nc1ccccc1SCc1cc([N+](=O)[O-])cc2c1OCOC2 the max response was 24.7% (active).
With CCOC(=O)c1nc(-c2ccc3c(c2)OCO3)[nH]c1C the max response was 29% (active).
For C/C(=N\NC(=O)c1ccoc1C)c1ccccc1O, the max response was 18.7% (active).
With COCCCNC(=S)NC(=O)c1ccc([N+](=O)[O-])cc1 the max response was 27.5% (active).
For COCCCNC(=S)NC(=O)c1ccccc1, the max response was 36.8% (active).
